Holding throughout (assay): yeast three-hybrid, YBZ-1, SC-Leu-His + 0.5 mM 3-AT, 4 days
Common to all, as to settings: tags: N-Gal4 AD-HA kept; label: inside an RPR1-promoter hybrid RNA with tandem MS2 sites; ssRNA

The target in assay [1] is PUM1 PUF domain R1-KVR (Homo sapiens, UniProt Q14671 828-1176, S863K;R864V;Q867R). In outline:
(§1)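 A centromeric plasmid in strain YBZ-1 co-expressed Pumilio-1 PUF domain libraries, randomized at the three base-contacting residues of each repeat, with matching RNA elements; the strain carries a LexA–MS2 coat fusion and a HIS3 reporter. After four days on SC-Leu (input) or SC-Leu-His + 0.5 mM 3-AT (selection), the repeat regions were PCR-amplified and Illumina-sequenced. The interaction score is the log change in variant frequency from input to selection, using log2 and a pseudocount of 1 where absent.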

The target of assay [2] is PUM1 PUF domain R1-RLC (Homo sapiens, UniProt Q14671 828-1176, S863R;R864L;Q867C). The essentials: as §1
PUM1 PUF domain R1-RLC, sequence (Q14671 828-1176 S863R/R864L/Q867C): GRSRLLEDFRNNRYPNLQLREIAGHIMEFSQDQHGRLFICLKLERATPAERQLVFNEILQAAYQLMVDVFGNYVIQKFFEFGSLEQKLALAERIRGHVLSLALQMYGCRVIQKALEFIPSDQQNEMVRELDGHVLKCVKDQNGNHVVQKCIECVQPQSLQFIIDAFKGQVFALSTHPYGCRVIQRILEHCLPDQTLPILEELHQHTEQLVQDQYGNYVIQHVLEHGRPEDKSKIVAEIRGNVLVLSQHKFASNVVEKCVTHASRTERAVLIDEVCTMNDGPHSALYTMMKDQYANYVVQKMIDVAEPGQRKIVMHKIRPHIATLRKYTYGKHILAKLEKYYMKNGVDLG
Assay [3] has as its target PUM1 PUF domain R1-RHR (Homo sapiens, UniProt Q14671 828-1176, S863R;R864H;Q867R). In outline:
as §1

In assay [4] the target is PUM1 PUF domain R3-VFA (Homo sapiens, UniProt Q14671 828-1176, C935V;R936F;Q939A). In outline: as §1
PUM1 PUF domain R3-VFA, sequence (Q14671 828-1176 C935V/R936F/Q939A): as the sequence (Q14671 828-1176 S863R/R864L/Q867C) above, with R36S, L37R, C40Q, C108V, R109F, Q112A counted along it
In assay [5] the target is PUM1 PUF domain R3-PWL (Homo sapiens, UniProt Q14671 828-1176, C935P;R936W;Q939L). The essentials:
as §1

Assay [6] has as its target PUM1 PUF domain R3-WYG (Homo sapiens, UniProt Q14671 828-1176, C935W;R936Y;Q939G). The essentials: as §1
For assay [7], the target named is PUM1 PUF domain R3-ACF (Homo sapiens, UniProt Q14671 828-1176, C935A;R936C;Q939F). In outline: as §1
PUM1 PUF domain R3-ACF, sequence (Q14671 828-1176 C935A/R936C/Q939F): as the sequence (Q14671 828-1176 S863R/R864L/Q867C) above, with R36S, L37R, C40Q, C108A, R109C, Q112F counted along it
Assay [8] deals with PUM1 PUF domain R8-MRR (Homo sapiens, UniProt Q14671 828-1176, N1122M;Y1123R;Q1126R). The essentials:
as §1

Assay [9] has as its target PUM1 PUF domain R8-VYP (Homo sapiens, UniProt Q14671 828-1176, N1122V;Q1126P). The essentials: as §1
The target in assay [10] is PUM1 PUF domain R5-PHG (Homo sapiens, UniProt Q14671 828-1176, C1007P;R1008H;Q1011G). In outline: as §1
PUM1 PUF domain R5-PHG, sequence (Q14671 828-1176 C1007P/R1008H/Q1011G): as the sequence (Q14671 828-1176 S863R/R864L/Q867C) above, with R36S, L37R, C40Q, C180P, R181H, Q184G counted along it
For assay [11], the target named is PUM1 PUF domain R5-RHC (Homo sapiens, UniProt Q14671 828-1176, C1007R;R1008H;Q1011C). The essentials: as §1
PUM1 PUF domain R5-RHC, sequence (Q14671 828-1176 C1007R/R1008H/Q1011C): as the sequence (Q14671 828-1176 S863R/R864L/Q867C) above, with R36S, L37R, C40Q, C180R, R181H, Q184C counted along it
Assay [12] has as its target PUM1 PUF domain R8-FYR (Homo sapiens, UniProt Q14671 828-1176, N1122F;Q1126R). The essentials: as §1
The target of assay [13] is PUM1 PUF domain R8-MHR (Homo sapiens, UniProt Q14671 828-1176, N1122M;Y1123H;Q1126R). The essentials:
as §1

Assay [14] has as its target PUM1 PUF domain R4-WAC (Homo sapiens, UniProt Q14671 828-1176, N971W;H972A;Q975C). The essentials:
as §1

The target in assay [15] is PUM1 PUF domain R8-KFD (Homo sapiens, UniProt Q14671 828-1176, N1122K;Y1123F;Q1126D). In outline:
as §1

The target in assay [16] is PUM1 PUF domain R5-RWS (Homo sapiens, UniProt Q14671 828-1176, C1007R;R1008W;Q1011S). In outline:
as §1

For assay [17], the target named is PUM1 PUF domain R5-GMI (Homo sapiens, UniProt Q14671 828-1176, C1007G;R1008M;Q1011I). The essentials: as §1
PUM1 PUF domain R5-GMI, sequence (Q14671 828-1176 C1007G/R1008M/Q1011I): as the sequence (Q14671 828-1176 S863R/R864L/Q867C) above, with R36S, L37R, C40Q, C180G, R181M, Q184I counted along it

PUM1 PUF domain R8-FYR, sequence (Q14671 828-1176 N1122F/Q1126R): as the sequence (Q14671 828-1176 S863R/R864L/Q867C) above, with R36S, L37R, C40Q, N295F, Q299R counted along it
PUM1 PUF domain R3-WYG, sequence (Q14671 828-1176 C935W/R936Y/Q939G): as the sequence (Q14671 828-1176 S863R/R864L/Q867C) above, with R36S, L37R, C40Q, C108W, R109Y, Q112G counted along it
PUM1 PUF domain R4-WAC, sequence (Q14671 828-1176 N971W/H972A/Q975C): as the sequence (Q14671 828-1176 S863R/R864L/Q867C) above, with R36S, L37R, C40Q, N144W, H145A, Q148C counted along it
PUM1 PUF domain R1-KVR, sequence (Q14671 828-1176 S863K/R864V/Q867R): as the sequence (Q14671 828-1176 S863R/R864L/Q867C) above, with R36K, L37V, C40R counted along it
PUM1 PUF domain R1-RHR, sequence (Q14671 828-1176 S863R/R864H/Q867R): as the sequence (Q14671 828-1176 S863R/R864L/Q867C) above, with L37H, C40R counted along it
PUM1 PUF domain R8-MRR, sequence (Q14671 828-1176 N1122M/Y1123R/Q1126R): as the sequence (Q14671 828-1176 S863R/R864L/Q867C) above, with R36S, L37R, C40Q, N295M, Y296R, Q299R counted along it
PUM1 PUF domain R8-VYP, sequence (Q14671 828-1176 N1122V/Q1126P): as the sequence (Q14671 828-1176 S863R/R864L/Q867C) above, with R36S, L37R, C40Q, N295V, Q299P counted along it
PUM1 PUF domain R3-PWL, sequence (Q14671 828-1176 C935P/R936W/Q939L): as the sequence (Q14671 828-1176 S863R/R864L/Q867C) above, with R36S, L37R, C40Q, C108P, R109W, Q112L counted along it
PUM1 PUF domain R8-MHR, sequence (Q14671 828-1176 N1122M/Y1123H/Q1126R): as the sequence (Q14671 828-1176 S863R/R864L/Q867C) above, with R36S, L37R, C40Q, N295M, Y296H, Q299R counted along it
PUM1 PUF domain R8-KFD, sequence (Q14671 828-1176 N1122K/Y1123F/Q1126D): as the sequence (Q14671 828-1176 S863R/R864L/Q867C) above, with R36S, L37R, C40Q, N295K, Y296F, Q299D counted along it
PUM1 PUF domain R5-RWS, sequence (Q14671 828-1176 C1007R/R1008W/Q1011S): as the sequence (Q14671 828-1176 S863R/R864L/Q867C) above, with R36S, L37R, C40Q, C180R, R181W, Q184S counted along it

Regarding “GGCUAGAACUAGUGGAUCCCCCGGCGCCCGGCGGCUCGAGCCCGGGUAAGUGUAAAUUGUCUGCAUGCCGCCGGGCGCCAUGCCUGCAGGUCGACUCUAGAAAACAUG”, the binding signal in [1] was 5.73 log2 enrichment (interaction score); in assay [2], 1.93 log2 enrichment (interaction score); in assay [3], 2.91 log2 enrichment (interaction score).

With “GGCUAGAACUAGUGGAUCCCCCGGCGCCCGGCGGCUCGAGCCCGGGUAAGUGUAAAUCGUCUGCAUGCCGCCGGGCGCCAUGCCUGCAGGUCGACUCUAGAAAACAUG”, the binding signal in assay [1] was 1.81 log2 enrichment (interaction score); in assay [2], 3.21 log2 enrichment (interaction score); in [3] it was 2.88 log2 enrichment (interaction score).

Take “GGCUAGAACUAGUGGAUCCCCCGGCGCCCGGCGGCUCGAGCCCGGGUAAGUGUAAUUAGUCUGCAUGCCGCCGGGCGCCAUGCCUGCAGGUCGACUCUAGAAAACAUG”: the binding signal in [4] was 2.77 log2 enrichment (interaction score); in assay [5], 3.68 log2 enrichment (interaction score); in [6], 4.81 log2 enrichment (interaction score).

“GGCUAGAACUAGUGGAUCCCCCGGCGCCCGGCGGCUCGAGCCCGGGUAAGUGUAAGUAGUCUGCAUGCCGCCGGGCGCCAUGCCUGCAGGUCGACUCUAGAAAACAUG”: the results for the binding signal in assay [4] and in [6] were 2.39 log2 enrichment (interaction score) and 3.09 log2 enrichment (interaction score), respectively.

On to “GGCUAGAACUAGUGGAUCCCCCGGCGCCCGGCGGCUCGAGCCCGGGUAAGUGUAAAUAGUCUGCAUGCCGCCGGGCGCCAUGCCUGCAGGUCGACUCUAGAAAACAUG”, for which the binding signal in assay [7] was 4.04 log2 enrichment (interaction score); in assay [5], 2.76 log2 enrichment (interaction score); in [8], 1.68 log2 enrichment (interaction score); in [9], 2.77 log2 enrichment (interaction score); in assay [10] it was 4.89 log2 enrichment (interaction score); in assay [11] it was 3.15 log2 enrichment (interaction score). For the same sequence, the figures for the binding signal in assay [12], in assay [13] and in [14] were 5.38 log2 enrichment (interaction score), 3.92 log2 enrichment (interaction score) and 3.2 log2 enrichment (interaction score), respectively.

Regarding “GGCUAGAACUAGUGGAUCCCCCGGCGCCCGGCGGCUCGAGCCCGGGUAAGCGUAAAUAGUCUGCAUGCCGCCGGGCGCCAUGCCUGCAGGUCGACUCUAGAAAACAUG”, the binding signal is 2.54 log2 enrichment (interaction score) in assay [8], 3.87 log2 enrichment (interaction score) in [9], 5.29 log2 enrichment (interaction score) in [12] and 5.69 log2 enrichment (interaction score) in assay [15].

Consider “GGCUAGAACUAGUGGAUCCCCCGGCGCCCGGCGGCUCGAGCCCGGGUAAGUGUUAAUAGUCUGCAUGCCGCCGGGCGCCAUGCCUGCAGGUCGACUCUAGAAAACAUG”, for which the binding signal is 6.47 log2 enrichment (interaction score) in [16], 4.37 log2 enrichment (interaction score) in [10], 5.98 log2 enrichment (interaction score) in [11] and 2.18 log2 enrichment (interaction score) in assay [17].

In the case of “GGCUAGAACUAGUGGAUCCCCCGGCGCCCGGCGGCUCGAGCCCGGGUAAGUGUACAUAGUCUGCAUGCCGCCGGGCGCCAUGCCUGCAGGUCGACUCUAGAAAACAUG”, the binding signal in [14] was 2.99 log2 enrichment (interaction score).
